An excerpt weighted towards active compounds, which were near 4% of everything screened.
RecA splice inh = inhibitors of M. tuberculosis RecA intein splicing. P9WHJ3. cell-free RecA intein splicing, fluorescence. inhibition, % (concentration not given with the values). hit rate 0.75% among 290,000; in the data active means inhibition above about 30%; inconclusive means no clear call, values can overlap the other calls;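 further: 0% = vehicle wells and 100% = reference inhibitor control wells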
Rv3671c protease = inhibits the M. tuberculosis serine protease Rv3671c. P9WHR9. inhibition, % at 5.96 µM. hit rate 0.048% among 320,000. AID 2606; in the data active means inhibition above about 38%;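 further: extracellular domain of Rv3671c used as enzyme; 0% = enzyme with DMSO and 100% = no enzyme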
Target sequence (P9WHR9 whole entry, looked up, the tested form may be a part): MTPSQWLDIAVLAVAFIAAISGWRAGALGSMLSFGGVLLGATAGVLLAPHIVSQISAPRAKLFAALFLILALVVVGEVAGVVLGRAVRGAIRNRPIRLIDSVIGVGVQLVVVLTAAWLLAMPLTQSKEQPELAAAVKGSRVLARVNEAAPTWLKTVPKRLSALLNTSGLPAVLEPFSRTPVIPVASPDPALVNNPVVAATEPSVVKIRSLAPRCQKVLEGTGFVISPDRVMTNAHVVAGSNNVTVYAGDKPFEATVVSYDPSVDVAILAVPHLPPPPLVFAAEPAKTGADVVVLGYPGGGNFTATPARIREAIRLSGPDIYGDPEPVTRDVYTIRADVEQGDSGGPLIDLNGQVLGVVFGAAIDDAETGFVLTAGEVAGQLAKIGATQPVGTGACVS
GDH-TPI counter = counter-screen for M. tuberculosis FBA inhibitors: GDH-TPI coupled enzymes | AID 588335 | hit rate 1.2% among 360,000 | inhibition, % at 4.8 µM | GDH-TPI coupled enzyme counterscreen, NADH absorbance; in the data active means inhibition above about 30%;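 further: 0% = DMSO wells and 100% = wells lacking the enzyme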
FBA Mtb inh = inhibitors of M. tuberculosis fructose-bisphosphate aldolase. purified M. tuberculosis FBA, fluorescence read-out. inhibition, % at 1 µM. hit rate 2.3% among 360,000. AID 588726; in the data active means inhibition above about 27%;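 further: 0% = vehicle and 100% = reference inhibitor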
Mtb UGM inh = blocks M. tuberculosis UGM enzyme; purified UGM, fluorescence polarization probe displacement; hit rate 0.06% among 320,000; inhibition, % at 10 µM; in the data active means inhibition above about 10%, passing the limit was not always enough; inconclusive means no clear call, values can overlap the other calls
Mtb bLac sens = beta-lactam sensitization of Mtb H37Rv | inhibition, % at 25 µM | M. tuberculosis H37Rv growth with meropenem, percent inhibition | hit rate 0.27% among 330,000 | AID 434955; call rule not given here;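 further: growth measured after seven days incubation then overnight dye step; 0% = bacteria only wells and 100% = bacteria with antibiotic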
* hit, by the source's call.

For COCCCn1c(SCC(=O)NC2CCCCC2)nc2ccccc2c1=O the results were RecA splice inh 1.8, Rv3671c protease 3.1, GDH-TPI counter 0.0, FBA Mtb inh 2.6, Mtb UGM inh -1.6 and Mtb bLac sens 0.5.
COc1ccc(-c2cc3nc[nH]c(=O)c3s2)cc1 was read as RecA splice inh 0.9, Rv3671c protease -4.1, GDH-TPI counter 31.0*, FBA Mtb inh active, Mtb UGM inh -0.9 and Mtb bLac sens 69.0.
Screening CCCSc1nc(N)c2c3c(sc2n1)CN(C)CC3 returned RecA splice inh 2.5, Rv3671c protease -1.1, GDH-TPI counter 27.0, FBA Mtb inh 40.6*, Mtb UGM inh 1.1 and Mtb bLac sens -7.2.
Cc1ccc(/C=C/C(=O)O)cc1S(=O)(=O)N(C)CCO was read as RecA splice inh -4.7, Rv3671c protease -19.8, GDH-TPI counter 10.1, FBA Mtb inh 5.4, Mtb UGM inh 3.1 and Mtb bLac sens 2.6.
For CCN(C(=O)CSc1nnc(-c2cccs2)n1N)c1c(N)n(Cc2ccccc2)c(=O)[nH]c1=O the results were RecA splice inh -0.2, Rv3671c protease 1.0, GDH-TPI counter -5.0, FBA Mtb inh 3.0, Mtb UGM inh -0.2 and Mtb bLac sens -3.5.
CCC(=O)c1ccc(OC(=O)c2cccs2)cc1 was read as RecA splice inh 31.9*, Rv3671c protease 0.4, GDH-TPI counter 6.4, FBA Mtb inh -0.7, Mtb UGM inh 1.5 and Mtb bLac sens 51.3.
CCOP(=O)(OCC)c1nc(/C=C/c2ccccc2)oc1NCc1ccc(OC)cc1 was read as RecA splice inh -14.0, Rv3671c protease -1.4, GDH-TPI counter 17.6, FBA Mtb inh active, Mtb UGM inh -0.8 and Mtb bLac sens 69.0.
For CCCNC(=O)C1(C)CCCN(C/C=C/c2ccccc2)C1 (centres undefined) the results were GDH-TPI counter -5.3 and FBA Mtb inh 0.3.
For COc1ccccc1CCC(=O)NNC(=O)c1cccs1 the results were Rv3671c protease -2.6, GDH-TPI counter 8.2, FBA Mtb inh -0.3, Mtb UGM inh 1.4 and Mtb bLac sens -0.9.
For CS(=O)(=O)N(CC(=O)N1CCCC1)c1ccc(OCc2ccccc2)cc1 the results were RecA splice inh 2.5, Rv3671c protease -0.8, GDH-TPI counter 6.7, FBA Mtb inh 2.1, Mtb UGM inh 3.3 and Mtb bLac sens 2.9.
Cc1ccc(/C=C/c2nnc(-c3cccs3)o2)cc1 was read as RecA splice inh 5.6, Rv3671c protease 5.2, GDH-TPI counter 29.8, FBA Mtb inh 10.3, Mtb UGM inh -0.9 and Mtb bLac sens 2.4.
`COc1ccc(C2CC(c3ccc(F)cc3)=NN2c2ccccc2)cc1OC` (centres undefined) gave RecA splice inh 12.7, Rv3671c protease -7.4, GDH-TPI counter -10.0, FBA Mtb inh 10.8, Mtb UGM inh 5.3 and Mtb bLac sens 78.2.
Screening O=C(c1ccc(O)c(Br)c1)c1cc(Br)ccc1O returned GDH-TPI counter 34.9* and FBA Mtb inh -5.1.
Screening COc1ccc(Nc2cc3n(c(=O)n2)CCc2cc(OC)c(OC)cc2-3)c(C)c1 returned RecA splice inh -0.6, Rv3671c protease 0.0, GDH-TPI counter 32.8*, FBA Mtb inh 2.4, Mtb UGM inh -0.7 and Mtb bLac sens inconclusive.
Screening Cc1ccc(NC(=S)Nc2ccc3nc(-c4ccccn4)c(-c4ccccn4)nc3c2)cc1C returned Rv3671c protease -13.3, GDH-TPI counter 31.5*, FBA Mtb inh -3.8, Mtb UGM inh 3.1 and Mtb bLac sens 6.5.
Screening CCn1cc(/C=C(\NC(=O)c2ccccc2Cl)C(=O)N2CCN(C)CC2)c2ccccc21 returned RecA splice inh -2.5, GDH-TPI counter 39.1* and FBA Mtb inh 0.3.
Cc1cc2nc(-c3ccc[nH]c3=O)n(Cc3cccc(F)c3)c2cc1C was read as RecA splice inh -1.8, Rv3671c protease -5.0, GDH-TPI counter 22.8, FBA Mtb inh 149.4*, Mtb UGM inh 0.9 and Mtb bLac sens -4.6.
`C=CCN1N=C(/C=C/c2ccc(OC)cc2)CCC1=O` gave RecA splice inh -2.6, Rv3671c protease 4.1, GDH-TPI counter 34.0*, FBA Mtb inh -0.6, Mtb UGM inh 1.6 and Mtb bLac sens 3.8.
`O=C(Nc1ccc(S(=O)(=O)Nc2nccs2)cc1)c1ccc(N2C(=O)c3ccccc3C2=O)cc1` gave RecA splice inh 0.7, Rv3671c protease -131.9, GDH-TPI counter 0.8, FBA Mtb inh -1.9, Mtb UGM inh -0.6 and Mtb bLac sens -1.8.
`COC(=O)C1C2C=CC3(CN(Cc4cccs4)C(=O)C13)O2` (centres undefined) gave RecA splice inh -1.1, Rv3671c protease -5.8, GDH-TPI counter 1.2, FBA Mtb inh 6.0, Mtb UGM inh 3.0 and Mtb bLac sens 2.6.
`CCOC(=O)c1ccc(NC(=O)N2CCc3ccccc32)cc1` gave RecA splice inh 5.1, Rv3671c protease -0.2, GDH-TPI counter -2.1, FBA Mtb inh 0.3, Mtb UGM inh -0.4 and Mtb bLac sens 3.7.
O=S(=O)(Nc1nc2ccccc2nc1NCC1CCCO1)c1cc(Cl)ccc1Cl (centres undefined) was read as RecA splice inh 2.1, Rv3671c protease 8.7, GDH-TPI counter 25.8, FBA Mtb inh 0.8, Mtb UGM inh 1.6 and Mtb bLac sens -1.3.
`Cc1cc(NCCO)c2ccccc2n1` gave RecA splice inh -0.1, Rv3671c protease -9.1, GDH-TPI counter 6.9, FBA Mtb inh -0.3, Mtb UGM inh -0.5 and Mtb bLac sens -5.7.
Screening CC(OC(=O)c1cc2c(s1)CCCCC2)C(=O)NC(N)=O (centres undefined) returned RecA splice inh 0.0, Rv3671c protease 6.9, GDH-TPI counter 1.6, FBA Mtb inh -4.1, Mtb UGM inh -1.5 and Mtb bLac sens 36.5.
Screening COc1ccc(-c2cc3nc(CCl)[nH]c(=O)c3s2)cc1 returned RecA splice inh 9.7, Rv3671c protease -16.7, GDH-TPI counter 19.2, FBA Mtb inh 160.4*, Mtb UGM inh 5.0 and Mtb bLac sens 98.8.
For CCCn1c(CC)nc([N+](=O)[O-])c1Sc1ccc(C)cc1 the results were RecA splice inh 6.3, Rv3671c protease -8.7, GDH-TPI counter -1.0, FBA Mtb inh 0.3, Mtb UGM inh -0.4 and Mtb bLac sens -9.7.
CSCCCNC(=S)N1CCN(c2ccc(C(C)=O)cc2)CC1 was read as RecA splice inh 8.4, Rv3671c protease 9.6, GDH-TPI counter 26.8, FBA Mtb inh -2.5, Mtb UGM inh 0.3 and Mtb bLac sens 25.7.
`Cc1cc(Cl)ccc1C(O)c1ncc(-c2ccc3ccccc3c2)[nH]1` (centres undefined) gave GDH-TPI counter 3.6 and FBA Mtb inh 6.8.
Screening O=C(Nc1ccc(-c2nc3ccccc3o2)cc1)c1ccc2c(c1)OCO2 returned RecA splice inh -1.7, Rv3671c protease -14.3, GDH-TPI counter 36.1*, FBA Mtb inh 1.2, Mtb UGM inh 3.1 and Mtb bLac sens 18.2.
Screening CCCC(=O)N(Cc1cc(=O)[nH]c2ccccc12)c1cccc(C)c1 returned RecA splice inh 4.7, Rv3671c protease -3.6, GDH-TPI counter 0.7, FBA Mtb inh 3.8, Mtb UGM inh 0.7 and Mtb bLac sens inconclusive.

Assay outcomes (PubChem)
